Test results: PubChem BioAssay AID1508600 (Functional Genomics Laboratory (NCATS/FGL), 2020)
About 3,700 (7%) of roughly 53,000 sequences were called active. Many of the other results were omitted from the sample, so actives are more common in it than they were. A number with no mark means an inactive call.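 The calls were made as follows: active = gene knockdowns whose robust z-score for IL-1 alpha signal is at least 2 or at most -2, so actives lie on both sides; inactive = the rest.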

Test: Components of the Cytosolic LPS Sensing Pathway: Gene Identification via Genome-wide siRNA Screen;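 also: robust z of the log signal after scaling to non-targeting control siRNA wells of the plate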
Details: RAW264.7 macrophages, IL-1a HTRF, actives lie on both sides, screened at 100 nM (by protocol), cells primed 5 h with Pam3CSK4 first
In short: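 RAW264.7 mouse macrophages reverse-transfected with single siRNAs (100 nM final) for 48h, primed with Pam3CSK4 for 5 hours, then transfected with LipidA for 24 hour. Supernatant IL-1a read by HTRF; values normalized to negative-control median, log-transformed robust z-scores.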
Work on GGAAAACAACAUGAUCGUGTT against Nadk yielded a z-score of -0.137.
In the case of GGUGCUGAAGAAGCACCAUTT against Stat5a, the z-score is reported as 0.271.
With “GGAAGACUUUCUGGACAUATT against Sgk2” the z-score was 2.44 (active).
CCUCUCAGAUUUUCACAUATT against Zfp599 showed a z-score of 1.36.
Work on GGUGUGUUUUGUAUUGAUUTT against Olfr843 yielded a z-score of 0.482.
GCCUGAAUUUGUAAGCAGUTT against Fgf1 showed a z-score of 0.0666.
Sequence UCGAUAGCCUCAAUCAGCATT against Zfp58 has a z-score of -1.99.
In the case of GCCAAAUAUUAUUCCUACATT against Sec63, the z-score is reported as -0.282.
Work on GAGACAAUUGUAACAUUCUTT against Olfr176 yielded a z-score of 1.2.
Sequence GGACGACAUGAUUUUCGAGTT against Atp1b1 has a z-score of -0.399.
GCCAUUCUAGGAACUCUGATT against Thrap3 showed a z-score of -1.3.
Sequence CCCUAUCUUCAGGCCAUUGTT against Gm10283 has a z-score of -1.97.
In the case of GGCUGAAGGAGCAAUCAAATT against L3mbtl3, the z-score is reported as 1.85.
In the case of GGGUCUCUAUGGAAUCAAUTT against Ldha, the z-score is reported as 2.83 (active).
For GUGGCAGCACGACCUAUUCTT against Alyref2, the z-score was -0.175.
With GGAAUGGUAUCAGACUUCUTT against Tarm1 the z-score was 1.54.
With GGGAGAGUCUUGGCAACUUTT against Btbd17 the z-score was -2.12 (active).
For CCUUUUUCGAAAAAUCAGGTT against Lyst, the z-score was -0.39.
In the case of GGGCAUGAAAGAAUUCUUATT against D130040H23Rik, the z-score is reported as -2.83 (active).
With GGCUGUGACUCUGGAUUUGTT against Bdh1 the z-score was -0.985.
Sequence GGAAAGUCAGGAUGAAUAUTT against Cst9 has a z-score of 0.0511.
In the case of GGCCAGAAAAUUAAGGAGCTT against Faap100, the z-score is reported as 1.15.
Work on GGCUUGUUCAAGAGAAGAUTT against Slc25a41 yielded a z-score of 0.177.
GCUUUGGUUGCUAACCCAATT against Slc45a2 gave a z-score of 0.407.
Work on GGAAAUAAACAAGUCCCACTT against Urm1 yielded a z-score of 0.465.
In the case of GCAAACUAUUUGUCUGGUGTT against Ripk1, the z-score is reported as 0.7.
Sequence GCUUGACCUUUUUACUCCUTT against Siglece has a z-score of 0.262.
Sequence GUUAUAGCGGCGAAGGUGUTT against Maml3 has a z-score of 1.02.
In the case of GGAUAUCCAAGUAAGGUGUTT against Mrpl9, the z-score is reported as -0.504.
In the case of GCCACUCACUAUGCUACUCTT against Pnpla2, the z-score is reported as -2.62 (active).
Work on GGUGAAUAAAGACCGAGGUTT against Anks6 yielded a z-score of -1.58.
GGAGAACAUUCAGGUGACATT against Pdgfd gave a z-score of -0.625.
With CGGCGGUUUAAUGAAAAUATT against Cbfa2t2 the z-score was -2.58 (active).
CCCGACCUCAACAUUUGUATT against Bmp2k showed a z-score of -0.265.
For GGAGCCUUUAAUCUCAUUATT against Wbp1, the z-score was -0.463.
For GGAAGUAUCGAGAUUCAUGTT against Pitpnm3, the z-score was 0.0165.
For GGAGAGCUGGAACAAUAGCTT against Bcl2l2, the z-score was 2.26 (active).
Work on GCCAAGUCUGCUUCACGAGTT against Nyap1 yielded a z-score of 1.82.
Sequence GGACACCAUGCCACAGACATT against Hlx has a z-score of -1.43.
In the case of CCAGAUCCUAAAGUCUUUATT against Trpd52l3, the z-score is reported as 0.677.
GGACAAUGCCCUGUAUCAGTT against Clic3 gave a z-score of -0.822.
Sequence GUUUUAGGCAACCUUGGGUTT against Olfr1038-ps has a z-score of -0.14.
With CCAAAAGUCACGUUUCUCATT against Per2 the z-score was -2.09 (active).
With GGAUCGAGUUUGGUGUAGATT against Usp10 the z-score was -1.39.
With GGAUACCAUCAUUGAUGUCTT against Dmap1 the z-score was -2.29 (active).
GGAACUGUCCGAUCUUAGATT against Prrg4 gave a z-score of -1.88.
For GGCCAUUAUUCGUGAGUUGTT against Armc10, the z-score was 2.11 (active).
Sequence CGAACAUGUACAACAAAGATT against Cacna2d3 has a z-score of -0.181.
Sequence GCCAGCGUACUCUUUUUAUTT against Ocln has a z-score of -0.694.
For GCUAGACCAGAAGAAAGUATT against Gid8, the z-score was -1.65.
In the case of CCUUGAGCAAAUCACACAUTT against Stk32b, the z-score is reported as 3.94 (active).
In the case of GGCAAACCUGCUUUCAUGGTT against Smc5, the z-score is reported as 0.282.
With GCAAGUCAGCUACAACUGUTT against Rnasek the z-score was 0.0313.
GGCAAAAUAAAGCUUAAGGTT against Robo3 showed a z-score of -0.517.
For CGACCACAUUAUUGGGUUUTT against Senp8, the z-score was 2.62 (active).
GGAGAUCAUGUCAAAAAAGTT against Ibtk showed a z-score of -0.848.
For GGAUGUGCUCUGUGAAUGCTT against Pgf, the z-score was 0.533.
With GGUGUAGCUGGAAUUGGCATT against Nlrp4b the z-score was -0.0207.
Work on CUUUGUCAGCCAUGUAUCCTT against Tas2r104 yielded a z-score of 0.468.
For GGAGUUUGUUAAUUUCGCATT against Rundc3a, the z-score was 0.612.
Work on GGCAAAAUCGUGAAAAUUCTT against Vwf yielded a z-score of -0.144.
With GGUGUUGCUUAUCAUCGGCTT against Mrgprh the z-score was -2.03 (active).
In the case of GGACUGUCAGUACUGUCAATT against Agr3, the z-score is reported as 0.445.
For GCGAAUGUGUGUAUUCUGGTT against BC055324, the z-score was -0.791.
In the case of GGCAGAGUGCUGACUUCAUTT against Coq8a, the z-score is reported as 3.86 (active).
In the case of GCAUCCCGACUACAAGUACTT against Sox21, the z-score is reported as -2.06 (active).
With GGAUAGACUUGAUUCUUGGTT against Emid1 the z-score was 0.491.
For GCCAAAUUAGCAGCUUGUGTT against Rln3, the z-score was -0.0674.
With GCAGGUUUAACAACUUACUTT against Dmgdh the z-score was 3.07 (active).
In the case of GGAACUGAAGGGCAAUAUCTT against Kifc5b, the z-score is reported as 1.99.
Sequence GGAAGGAAGAAGACAAUAATT against Nudt16l1 has a z-score of -0.438.
Work on GCAACUGAAUUCCAGUUUUTT against Ugt1a2 yielded a z-score of -0.0905.
For CGCAGACAGUUUGAGGCUGTT against Gpbp1, the z-score was -2.34 (active).
With GGACAAUUGAAAACUGCCUTT against Gpd1 the z-score was 2.95 (active).
GGGCCUGAUUUGUCCUCACTT against Sytl1 gave a z-score of -1.57.
With GGCCCUCAUGAUUGCUAUGTT against Nek8 the z-score was -0.722.
In the case of CCUUCCAUGGUGAGGAUAATT against Stim1, the z-score is reported as -2 (active).
For GCUCUGAUGUCAACCUUCCTT against Fam174c, the z-score was -2.23 (active).
Sequence GGAGGAAAGAAGUCCUACATT against Rnase2b has a z-score of -0.835.
GCAGUUACAGGAAAUCGAGTT against Cdr2 gave a z-score of -0.746.
Work on CGGCUCACUAGCAGUGUCUTT against Ppm1b yielded a z-score of -0.209.
With GCACAACUCAGAAGUAAUUTT against Ghr the z-score was 0.271.
In the case of CCAAACUUAAACAUGUUGUTT against Ddx21, the z-score is reported as 0.364.
CCCAGGUGUAUUUUACAUATT against D10Wsu102e gave a z-score of -0.00657.
With GCUGAACGUGAGAUUGUGCTT against Acta1 the z-score was 1.33.
GCGAAGCGUGCUGCUAAGATT against Ccdc59 showed a z-score of 0.519.
For CCUGCAUGCCUAUGUGCGUTT against Ace, the z-score was 2.89 (active).
For GGGAACAUGUUUUACUCUUTT against Zfp521, the z-score was 1.63.
In the case of GGAGUUGGAUAUUCUAAAATT against B3gntl1, the z-score is reported as -0.64.
GCUUCUAUUUUGGAUGAUGTT against Skint10 showed a z-score of -1.2.
With GCAUAUCGCUUUUGUGAGCTT against E2f6 the z-score was 2.31 (active).
GGAGCUUAGAGGAACGAAUTT against Cyp2j9 gave a z-score of 1.4.
Sequence GGUUGCACUUUUUCAUAGUTT against Bcl2l2 has a z-score of 0.97.
For CCUCAACACUCAGCUCAAUTT against Ifna14, the z-score was -2.67 (active).
In the case of CGUGUAAGUUUUGAUUCUATT against Calr, the z-score is reported as 0.815.
With GCACCUGAGCUUUCGAAUATT against Fam3a the z-score was -0.373.
With GGGAUUCAGACAUGUGCUGTT against 4930503E14Rik the z-score was -0.658.
GGAGCUUUUGGACCACUUGTT against Tmod1 gave a z-score of -0.892.
GCACCUAGCAUAGCAAUGGTT against Slc24a1 showed a z-score of 0.695.
With GCUGGAUGGAGGCAAAGCATT against C1ql1 the z-score was -1.38.
In the case of GGAUAAAAUUGAGUCUAUGTT against Was, the z-score is reported as 1.81.
Work on GGCAAAUCUGAACAACAUUTT against Agt yielded a z-score of 1.16.
With CGAAGCUCAACAGAUUCCUTT against Prl7a2 the z-score was -0.278.
Work on “GGCUCACUCAUUUGUCAGATT against Soat1” yielded a z-score of 0.0924.
GCCAAGUACUCGUUUCCACTT against Wtap gave a z-score of 0.826.
With GGUGACACAGCUGCUUUUCTT against Dact2 the z-score was 0.107.
GGUUUUCUAGUUUGAGUUUTT against Atp1b2 gave a z-score of 1.29.
With CCGCAUGUUUGGAAAGGAUTT against Cabp4 the z-score was -0.484.
